# Measurements taken from PubChem BioAssay (EPA / NIEHS).
# Calls of active or inactive are those of the source. The calls were made as follows: active = hit-call score of the fitted dose curve at least 0.9, where 1 is the maximum; inactive = score below 0.9.
# Key:
# Conditions in all cases: mRNA level, 48 h; actives raise or lower the signal
# [1] = read-out: Apoptosis regulator Bcl-2 (Homo sapiens) (UniProt P10415); assay: LTEA_HepaRG_BCL2: Life Technologies and Expression Analysis (LTEA) Assay for Bcl-2 gene using HepaRG (AID 2283475);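 also: BCL2 transcript by TaqMan qRT-PCR normalised to ACTB GAPDH and POLR2A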
# Summary of the method: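 Each chemical was tested in duplicate on HepaRG cultures held in serum-free induction medium for 48 h, highest concentration 100 uM with half-log dilutions. Transcript levels came from multiplexed qRT-PCR, normalised to housekeeping genes; activity was scored in either direction relative to DMSO.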
# Caspase-3 (Homo sapiens) = Caspase-3 (Homo sapiens) (UniProt P42574); assay: LTEA_HepaRG_CASP3: Life Technologies and Expression Analysis (LTEA) Assay for cysteine-aspartic acid protease (CASP3) using HepaRG (AID 2283477)
# Sequence of Caspase-3 (Homo sapiens) (P42574 whole entry, looked up): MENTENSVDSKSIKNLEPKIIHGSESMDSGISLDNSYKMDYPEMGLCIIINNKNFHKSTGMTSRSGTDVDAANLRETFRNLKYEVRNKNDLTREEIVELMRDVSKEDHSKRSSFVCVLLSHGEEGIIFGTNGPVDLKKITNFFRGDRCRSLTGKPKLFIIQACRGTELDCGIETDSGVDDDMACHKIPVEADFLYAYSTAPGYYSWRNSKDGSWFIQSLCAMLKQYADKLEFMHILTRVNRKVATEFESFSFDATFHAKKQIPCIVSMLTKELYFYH
# Summary of the method: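 In HepaRG liver cells dosed for 48 h at up to 100 uM (eight-point, duplicate), CASP3 expression changes are scored by qRT-PCR. Activity is fitted in both directions with 0.5% DMSO as baseline.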
# [2] = read-out: Cytochrome P450 (CYP1A2), CYP1A2 (gene 1544); assay: LTEA_HepaRG_CYP1A2: Life Technologies and Expression Analysis (LTEA) Assay for Cytochrome P450 (CYP1A2) using HepaRG (AID 2283479);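 as to AC50: TaqMan qRT-PCR transcript level normalized to ACTB GAPDH and POLR2A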
# Summary of the method: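 Assesses CYP1A2 mRNA in human HepaRG liver cells after 48 h chemical exposure at up to 100 uM. Values come from qRT-PCR with bidirectional curve fitting relative to DMSO.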
# [3] = read-out: cysteine-aspartic acid protease (CASP8), CASP8 (gene 841); assay: LTEA_HepaRG_CASP8: Life Technologies and Expression Analysis (LTEA) Assay for cysteine-aspartic acid protease (CASP8) using HepaRG (AID 2283480)
# Summary of the method: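 Concentration-response in duplicate up to 100 uM (half-log steps, 0.5% DMSO) on differentiated HepaRG cultures for 48 h. Expression change of CASP8 mRNA is determined by TaqMan qRT-PCR with housekeeping-gene normalization.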
# [4] = read-out: Cytochrome P450 (CYP2B6), CYP2B6 (gene 1555); assay: LTEA_HepaRG_CYP2B6: Life Technologies and Expression Analysis (LTEA) Assay for Cytochrome P450 (CYP2B6) using HepaRG (AID 2283481)
# Summary of the method: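 Using 48 h treatment of HepaRG cells in serum-free induction medium, concentrations spanned half-log steps from 100 uM in 0.5% DMSO vehicle. CYP2B6 mRNA induction or loss is scored by qRT-PCR against DMSO.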
# [5] = read-out: Cytochrome P450 2C19 (Homo sapiens) (UniProt P33261); assay: LTEA_HepaRG_CYP2C19: Life Technologies and Expression Analysis (LTEA) Assay for CYP2C19 using HepaRG (AID 2283482)
# Summary of the method: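 Human HepaRG liver cells received test chemicals for 48 h (highest 100 uM, half-log dilutions in 0.5% DMSO). CYP2C19 mRNA induction or loss is read by multiplexed qRT-PCR and fitted in both directions versus vehicle.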
# CYP2C8 (gene 1558) = assay: LTEA_HepaRG_CYP2C8: Life Technologies and Expression Analysis (LTEA) Assay for CYP2C8 using HepaRG (AID 2283483)
# Summary of the method: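 This is a transcriptional endpoint in HepaRG cultures: 48 h exposure, highest concentration 100 uM. CYP2C8 mRNA is quantified by TaqMan qRT-PCR.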
# CYP2C9 (gene 1559) = assay: LTEA_HepaRG_CYP2C9: Life Technologies and Expression Analysis (LTEA) Assay for CYP2C9 using HepaRG (AID 2283484)
# Summary of the method: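 Eight-point concentration-response (highest 100 uM, half-log dilutions) in HepaRG cells for 48 h; CYP2C9 expression by qRT-PCR normalized to ACTB, GAPDH, POLR2A. Bidirectional fit, DMSO baseline.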
# CYP2E1 (gene 1571) = assay: LTEA_HepaRG_CYP2E1: Life Technologies and Expression Analysis (LTEA) Assay for CYP2E1 using HepaRG (AID 2283485)
# Summary of the method: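 Assay uses 48 h exposure of HepaRG hepatic cells, eight concentrations to 100 uM. Expression of CYP2E1 is quantified by TaqMan qRT-PCR with ACTB, GAPDH and POLR2A normalization; curves fitted in both directions relative to vehicle.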
# CYP4A11 (gene 1579) = assay: LTEA_HepaRG_CYP4A11: Life Technologies and Expression Analysis (LTEA) Assay for CYP4A11 using HepaRG (AID 2283486)
# Summary of the method: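 Readout is CYP4A11 mRNA induction or suppression (qRT-PCR, ACTB/GAPDH/POLR2A normalization) in human HepaRG cells after 48 h chemical treatment, concentrations to 100 uM in 0.5% DMSO, fitted bidirectionally against vehicle.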
# [6] = read-out: Cytochrome P450 3A4 (Homo sapiens) (UniProt P08684); assay: LTEA_HepaRG_CYP3A4: Life Technologies and Expression Analysis (LTEA) Assay for CYP3A4 using HepaRG (AID 2283487)
# Summary of the method: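 HepaRG, 48 h exposure, 8-pt CRC from 100 uM (half-log), 0.5% DMSO, duplicates; serum-free induction medium. Readout: CYP3A4 mRNA, qRT-PCR, ACTB/GAPDH/POLR2A normalization. Bidirectional fit vs DMSO.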
# [7] = read-out: DNA damage-inducible transcript 3 (DDIT3), DDIT3 (gene 1649); assay: LTEA_HepaRG_DDIT3: Life Technologies and Expression Analysis (LTEA) Assay for DNA damage-inducible transcript 3 (DDIT3) using HepaRG (AID 2283488)
# Summary of the method: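 Eight-point concentration-response (100 uM highest, half-log dilutions) in HepaRG, 48 h, duplicate wells. Endpoint: qRT-PCR mRNA, normalized (ACTB, GAPDH, POLR2A), bidirectional fitting with DMSO as baseline.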
# [8] = read-out: Pro-epidermal growth factor (Homo sapiens) (UniProt P01133); assay: LTEA_HepaRG_EGF: Life Technologies and Expression Analysis (LTEA) Assay for Epidermal growth factor (EGF) using HepaRG (AID 2283489)
# Summary of the method: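 EGF expression changes in human HepaRG cells are scored by bidirectional fitting relative to 0.5% DMSO controls. Chemicals are tested at eight half-log concentrations up to 100 uM for 48 h in serum-free induction medium.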
# [9] = read-out: Early growth response protein 1 (EGR1) transcription factor, EGR1 (gene 1958); assay: LTEA_HepaRG_EGR1: Life Technologies and Expression Analysis (LTEA) Assay for Early growth response protein 1 (EGR1) transcription factor using HepaRG (AID 2283490)
# Summary of the method: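 EGR1 expression change in human HepaRG after 48 h chemical exposure, assessed by housekeeping-normalized qRT-PCR; concentration-response up to 100 uM, fitted in both directions against DMSO controls.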
# [10] = read-out: Cytochrome P450 3A7 (Homo sapiens) (UniProt P24462); assay: LTEA_HepaRG_CYP3A7: Life Technologies and Expression Analysis (LTEA) Assay for CYP3A7 using HepaRG (AID 2283492)
# Summary of the method: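 Cells were thawed, plated, cultured 48 h, then treated for a further 48 h with chemicals (eight-point half-log series from 100 uM, 0.5% DMSO). RNA was isolated and CYP3A7 expression quantified by qRT-PCR normalised to ACTB, GAPDH and POLR2A.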
# CYP3A5 (gene 1577) = assay: LTEA_HepaRG_CYP3A5: Life Technologies and Expression Analysis (LTEA) Assay for CYP3A5 using HepaRG (AID 2283493)
# Summary of the method: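 Readout was CYP3A5 mRNA by qRT-PCR. HepaRG cultures were exposed for 48 h in serum-free induction medium to chemicals at up to 100 uM, and responses were fitted in both directions relative to DMSO vehicle.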
# [11] = read-out: Fatty Acid-Binding Protein 1 (FABP1), FABP1 (gene 2168); assay: LTEA_HepaRG_FABP1: Life Technologies and Expression Analysis (LTEA) Assay for Fatty Acid-Binding Protein 1 (FABP1) using HepaRG (AID 2283494)
# Summary of the method: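 Values reflect bidirectional concentration-response fitting of FABP1 mRNA change against 0.5% DMSO controls. Human HepaRG cultures received eight half-log doses (top 100 uM) for 48 h; expression quantified by TaqMan qRT-PCR with housekeeping-gene normalization.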
# [12] = read-out: Cytochrome P450 4A22 (Homo sapiens) (UniProt Q5TCH4); assay: LTEA_HepaRG_CYP4A22: Life Technologies and Expression Analysis (LTEA) Assay for Cytochrome P450 4A22 (CYP4A22) using HepaRG (AID 2283495)
# Summary of the method: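 Cryopreserved HepaRG cells, plated and cultured 48 h, then switched to serum-free induction medium and treated 48 h (duplicates, up to 100 uM, half-log steps, 0.5% DMSO). Expression change of CYP4A22 was fitted bidirectionally against vehicle.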
# [13] = read-out: Cytochrome P450 7A1 (Homo sapiens) (UniProt P22680); assay: LTEA_HepaRG_CYP7A1: Life Technologies and Expression Analysis (LTEA) Assay for Cytochrome P450 7A1 (CYP7A1) using HepaRG (AID 2283496)
# Summary of the method: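 Using 0.5% DMSO as vehicle and baseline, chemicals were tested in duplicate over an 8-point range from 100 uM on HepaRG cells for 48 h; qRT-PCR signals were normalised to ACTB, GAPDH and POLR2A.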
# [14] = read-out: Glutathione S-Transferase (GSTA2), GSTA2 (gene 2939); assay: LTEA_HepaRG_GSTA2: Life Technologies and Expression Analysis (LTEA) Assay for Glutathione S-Transferase (GSTA2) using HepaRG (AID 2283497)
# Summary of the method: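 Oxidative-stress marker GSTA2 is quantified by TaqMan qRT-PCR in HepaRG cultures treated 48 h across an eight-point range to 100 uM. Expression is normalized to endogenous controls and compared with 0.5% DMSO vehicle.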
# Sequence of Cytochrome P450 3A4 (Homo sapiens) (P08684 whole entry, looked up): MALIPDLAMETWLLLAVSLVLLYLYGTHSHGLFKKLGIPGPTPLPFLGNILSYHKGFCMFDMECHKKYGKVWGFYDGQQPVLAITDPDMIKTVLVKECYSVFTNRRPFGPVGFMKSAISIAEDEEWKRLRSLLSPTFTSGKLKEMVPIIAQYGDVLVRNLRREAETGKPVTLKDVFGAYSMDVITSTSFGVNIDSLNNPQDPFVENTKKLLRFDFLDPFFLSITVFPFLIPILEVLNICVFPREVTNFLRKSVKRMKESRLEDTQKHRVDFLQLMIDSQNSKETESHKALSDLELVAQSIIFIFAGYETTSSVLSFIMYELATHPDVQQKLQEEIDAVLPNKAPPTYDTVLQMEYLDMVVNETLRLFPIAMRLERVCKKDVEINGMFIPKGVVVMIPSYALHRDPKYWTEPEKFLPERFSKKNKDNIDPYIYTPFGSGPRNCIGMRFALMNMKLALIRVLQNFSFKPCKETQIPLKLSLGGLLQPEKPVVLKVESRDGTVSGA
# Sequence of Apoptosis regulator Bcl-2 (Homo sapiens) (P10415 whole entry, looked up): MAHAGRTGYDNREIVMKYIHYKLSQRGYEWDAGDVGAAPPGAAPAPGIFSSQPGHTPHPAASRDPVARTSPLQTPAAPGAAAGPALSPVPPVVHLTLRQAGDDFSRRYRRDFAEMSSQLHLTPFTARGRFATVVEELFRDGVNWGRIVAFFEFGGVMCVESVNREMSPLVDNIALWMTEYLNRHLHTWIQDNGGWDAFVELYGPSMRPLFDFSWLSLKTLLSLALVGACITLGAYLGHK
# Sequence of Cytochrome P450 3A7 (Homo sapiens) (P24462 whole entry, looked up): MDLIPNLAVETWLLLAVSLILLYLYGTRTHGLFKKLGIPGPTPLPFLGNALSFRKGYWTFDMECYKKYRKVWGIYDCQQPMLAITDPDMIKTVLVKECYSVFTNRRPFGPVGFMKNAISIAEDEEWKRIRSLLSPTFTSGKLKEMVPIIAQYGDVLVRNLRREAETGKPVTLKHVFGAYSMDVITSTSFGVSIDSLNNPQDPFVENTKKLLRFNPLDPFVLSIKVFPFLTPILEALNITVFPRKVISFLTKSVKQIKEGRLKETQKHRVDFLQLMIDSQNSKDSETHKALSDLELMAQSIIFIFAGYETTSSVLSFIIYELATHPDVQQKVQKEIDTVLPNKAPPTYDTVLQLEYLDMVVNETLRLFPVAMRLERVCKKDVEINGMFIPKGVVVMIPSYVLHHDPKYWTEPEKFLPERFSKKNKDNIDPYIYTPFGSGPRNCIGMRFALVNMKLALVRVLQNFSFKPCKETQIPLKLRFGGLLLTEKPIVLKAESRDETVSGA
# Sequence of Cytochrome P450 2C19 (Homo sapiens) (P33261 whole entry, looked up): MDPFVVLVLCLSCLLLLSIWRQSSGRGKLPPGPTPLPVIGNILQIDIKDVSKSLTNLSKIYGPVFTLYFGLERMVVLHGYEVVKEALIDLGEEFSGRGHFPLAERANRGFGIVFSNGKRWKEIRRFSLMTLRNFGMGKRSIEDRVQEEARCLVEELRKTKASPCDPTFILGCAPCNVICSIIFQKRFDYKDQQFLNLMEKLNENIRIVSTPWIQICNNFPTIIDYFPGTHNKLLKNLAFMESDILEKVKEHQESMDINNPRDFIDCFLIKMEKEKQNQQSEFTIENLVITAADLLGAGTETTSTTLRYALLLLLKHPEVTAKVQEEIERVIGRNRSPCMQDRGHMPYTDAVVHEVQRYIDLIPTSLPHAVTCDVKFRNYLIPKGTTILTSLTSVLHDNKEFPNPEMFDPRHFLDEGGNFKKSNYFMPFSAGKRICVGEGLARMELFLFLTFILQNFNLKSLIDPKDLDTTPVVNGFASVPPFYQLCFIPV
structure (smiles),measurement,setting,value
CCCCCCCCCCCCCCC,outcome,[1],inactive
same,outcome,Caspase-3 (Homo sapiens),inactive
same,outcome,[2],inactive
same,outcome,[3],inactive
same,AC50,[4],5.89 µM (active)
same,AC50,[5],17.3 µM (active)
same,outcome,CYP2C8 (gene 1558),inactive
same,outcome,CYP2C9 (gene 1559),inactive
same,AC50,CYP2E1 (gene 1571),1.94 µM (active)
same,outcome,CYP4A11 (gene 1579),inactive
same,AC50,[6],8.75 µM (active)
same,outcome,[7],inactive
same,outcome,[8],inactive
same,outcome,[9],inactive
same,AC50,[10],14.9 µM (active)
same,outcome,CYP3A5 (gene 1577),inactive
same,outcome,[11],inactive
same,outcome,[12],inactive
same,outcome,[13],inactive
same,outcome,[14],inactive
CCCCC=O,outcome,[1],inactive
same,outcome,Caspase-3 (Homo sapiens),inactive
same,outcome,[2],inactive
same,outcome,[3],inactive
same,outcome,[4],inactive
same,outcome,[5],inactive
same,outcome,CYP2C8 (gene 1558),inactive
same,outcome,CYP2C9 (gene 1559),inactive
same,outcome,CYP2E1 (gene 1571),inactive
same,outcome,CYP4A11 (gene 1579),inactive
same,outcome,[6],inactive
same,outcome,[7],inactive
same,outcome,[8],inactive
same,outcome,[9],inactive
same,outcome,[10],inactive
same,outcome,CYP3A5 (gene 1577),inactive
same,outcome,[11],inactive
same,outcome,[12],inactive
same,outcome,[13],inactive
same,outcome,[14],inactive
O=C(CCCN1CCC(O)(c2ccc(Cl)cc2)CC1)c1ccc(F)cc1,AC50,[1],81.3 µM (active)
same,outcome,Caspase-3 (Homo sapiens),inactive
same,AC50,[2],82.6 µM (active)
same,outcome,[3],inactive
same,AC50,[4],79.7 µM (active)
same,outcome,CYP2C8 (gene 1558),inactive
same,AC50,CYP2C9 (gene 1559),77.8 µM (active)
same,AC50,CYP2E1 (gene 1571),66.2 µM (active)
same,AC50,CYP4A11 (gene 1579),73.5 µM (active)
same,AC50,[7],73.9 µM (active)
same,outcome,[8],inactive
same,AC50,[9],94.4 µM (active)
same,AC50,[10],75.8 µM (active)
same,outcome,CYP3A5 (gene 1577),inactive
same,AC50,[11],93.2 µM (active)
same,AC50,[12],64 µM (active)
same,AC50,[13],82 µM (active)
same,AC50,[14],78 µM (active)
CC(=O)Nc1ccc(O)cc1,outcome,[1],inactive
same,outcome,Caspase-3 (Homo sapiens),inactive
same,outcome,[2],inactive
same,outcome,[3],inactive
same,outcome,[4],inactive
same,outcome,[5],inactive
same,outcome,CYP2C8 (gene 1558),inactive
same,outcome,CYP2C9 (gene 1559),inactive
same,outcome,CYP2E1 (gene 1571),inactive
same,outcome,CYP4A11 (gene 1579),inactive
same,outcome,[6],inactive
same,outcome,[7],inactive
same,outcome,[8],inactive
same,outcome,[9],inactive
same,outcome,[10],inactive
same,outcome,CYP3A5 (gene 1577),inactive
same,outcome,[11],inactive
same,outcome,[12],inactive
same,outcome,[13],inactive
same,outcome,[14],inactive
CCCCC(CC)C(=O)O (configuration not stated),outcome,[1],inactive
same,outcome,Caspase-3 (Homo sapiens),inactive
same,outcome,[2],inactive
same,outcome,[3],inactive
same,outcome,[4],inactive
same,outcome,[5],inactive
same,outcome,CYP2C8 (gene 1558),inactive
same,outcome,CYP2C9 (gene 1559),inactive
same,outcome,CYP2E1 (gene 1571),inactive
same,outcome,CYP4A11 (gene 1579),inactive
same,outcome,[6],inactive
same,outcome,[7],inactive
same,outcome,[8],inactive
same,outcome,[9],inactive
same,outcome,[10],inactive
same,outcome,CYP3A5 (gene 1577),inactive
same,outcome,[11],inactive
same,outcome,[12],inactive
same,outcome,[13],inactive
same,outcome,[14],inactive
CS(=O)(=O)c1ccc([C@@H](CC2CCCC2)C(=O)Nc2cnccn2)cc1Cl,AC50,[1],61.8 µM (active)
same,outcome,Caspase-3 (Homo sapiens),inactive
same,outcome,[3],inactive
same,AC50,[7],71.2 µM (active)
same,outcome,[8],inactive
same,AC50,[9],83.9 µM (active)
same,AC50,[11],63.4 µM (active)
same,AC50,[14],73.7 µM (active)
CCCCc1oc2ccccc2c1C(=O)c1cc(I)c(OCCN(CC)CC)c(I)c1,AC50,[1],59.5 µM (active)
same,outcome,Caspase-3 (Homo sapiens),inactive
same,outcome,[3],inactive
same,AC50,[7],56.8 µM (active)
same,outcome,[8],inactive
same,AC50,[9],61 µM (active)
same,AC50,[11],69.9 µM (active)
same,AC50,[14],59 µM (active)
CN(C)CCOC(c1ccccc1)c1ccccc1,outcome,[1],inactive
same,outcome,Caspase-3 (Homo sapiens),inactive
same,outcome,[3],inactive
same,outcome,[7],inactive
same,outcome,[8],inactive
same,outcome,[9],inactive
same,outcome,[11],inactive
same,outcome,[14],inactive
